Here are results for ten compounds from PubChem BioAssay (NCATS).

Inconclusive results are not listed. Calls of active or inactive are those of the source. Calls come from the whole dose curve; as a rule, active = well fitted curve in the direction sought with a large enough effect; inconclusive = small, poorly fitted or top-dose-only effect, or another doubt; inactive = no such curve, though single readings can be large; an effect the other way counts as inactive or inconclusive.

Test [1] in a line: Quantitative High-Throughput drug screen in 47 multiple myeloma cell lines against the NCATS MIPE library collection: Karpas417_ECACC cell viability assay (AID 1918961). The following applies: Karpas417 myeloma viability, CellTiter-Glo ATP luminescence, 48 h; viability (% of DMSO): at 45.8 µM (top of the series). The method in brief:
(§1)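 Myeloma cells (500 per well) were exposed to MIPE 4.0 compounds by pin transfer and incubated 48 hours at 37C, 5% CO2. Viability was read as ATP by CellTiter-Glo luminescence, normalised to DMSO (100%) and media-only (0%) wells.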

The nature of test [2]: Quantitative High-Throughput drug screen in 47 multiple myeloma cell lines against the NCATS MIPE library collection: JIM3_ECACC cell viability assay (AID 1918963; note: nearly all actives have a fitted effect of over 35% in size). The method in brief: (§2)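 CellTiter-Glo luminescence (ATP) after 48 h compound exposure, 37C/5% CO2; 500 cells/well; MIPE 4.0 approved/investigational drugs pinned in; DMSO = 100%, media only = 0% viability.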
Test [3] can be described thus: Quantitative High-Throughput drug screen in 47 multiple myeloma cell lines against the NCATS MIPE library collection: JIM1_ECACC cell viability assay (AID 1918964). Summed up:
as §2

A short description of test [4]: Quantitative High-Throughput drug screen in 47 multiple myeloma cell lines against the NCATS MIPE library collection: INA6_PLB cell viability assay (AID 1918965; note: nearly all actives have a fitted effect of over 55% in size). The method in brief:
as §1

Test [5] is described as follows: Quantitative High-Throughput drug screen in 47 multiple myeloma cell lines against the NCATS MIPE library collection: JJN3_DSMZ cell viability assay (AID 1918966; note: nearly all actives have a fitted effect of over 50% in size). The method in brief: as §2
Test [6] can be described thus: Quantitative High-Throughput drug screen in 47 multiple myeloma cell lines against the NCATS MIPE library collection: H1112_PLB cell viability assay (AID 1918967; note: nearly all actives have a fitted effect of over 30% in size). The method in brief: as §2
Test [7] is described as follows: Quantitative High-Throughput drug screen in 47 multiple myeloma cell lines against the NCATS MIPE library collection: Karpas25_ECACC cell viability assay (AID 1918968; note: nearly all actives have a fitted effect of over 35% in size). The method in brief: as §2
Test [8] in a line: Quantitative High-Throughput drug screen in 47 multiple myeloma cell lines against the NCATS MIPE library collection: KMS27_JCRB cell viability assay (AID 1918970). Note: nearly all actives have a fitted effect of over 30% in size. The following applies: KMS27 myeloma cells, CellTiter-Glo ATP viability, 48 h; viability (% of DMSO): at 45.8 µM (top of the series). Summed up: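 Luminescent ATP read-out (CellTiter-Glo, 5 min at room temperature) after 48 h compound exposure of 500 KMS27_JCRB cells per well; DMSO wells define full viability and media-only wells zero.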
In general terms: In ATP-based viability assays light output follows the ATP content of the culture.

Test [9] is described as follows: Quantitative High-Throughput drug screen in 47 multiple myeloma cell lines against the NCATS MIPE library collection: KMS12BM_JCRB cell viability assay (AID 1918971). Note: nearly all actives have a fitted effect of over 35% in size. Summed up:
(§3)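 Approved and investigational drugs from MIPE 4.0 were added by pin tool to 500 cells per well. After 48 hours at 37C, ATP-based CellTiter-Glo luminescence indicated remaining viability.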

A short description of test [10]: Quantitative High-Throughput drug screen in 47 multiple myeloma cell lines against the NCATS MIPE library collection: KMS12PE_JCRB cell viability assay (AID 1918972). Note: nearly all actives have a fitted effect of over 30% in size. Summed up:
as §1

Test [11] can be described thus: Quantitative High-Throughput drug screen in 47 multiple myeloma cell lines against the NCATS MIPE library collection: KMS20_JCRB cell viability assay (AID 1918973). Note: nearly all actives have a fitted effect of over 45% in size. The method in brief: as §2
Test [12] can be described thus: Quantitative High-Throughput drug screen in 47 multiple myeloma cell lines against the NCATS MIPE library collection: KMS21BM_JCRB cell viability assay (AID 1918974). To be noted: ATP luminescence, 48 h; viability: at 45.8 µM (top of the series). Summed up:
as §2

Test [13] can be described thus: Quantitative High-Throughput drug screen in 47 multiple myeloma cell lines against the NCATS MIPE library collection: KMS26_JCRB cell viability assay (AID 1918975). Note: nearly all actives have a fitted effect of over 45% in size. The method in brief:
as §3

The nature of test [14]: Quantitative High-Throughput drug screen in 47 multiple myeloma cell lines against the NCATS MIPE library collection: MMM1_PLB cell viability assay (AID 1918976). Note: nearly all actives have a fitted effect of over 35% in size. Summed up: (§4)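 Myeloma cells (500/well) treated with MIPE 4.0 compounds for 48 h at 37 °C, 5% CO2. Viability read as ATP via CellTiter-Glo luminescence after 5 min at RT; DMSO-only wells = 100%, media-only = 0% viability.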

A short description of test [15]: Quantitative High-Throughput drug screen in 47 multiple myeloma cell lines against the NCATS MIPE library collection: MOLP8_DSMZ cell viability assay (AID 1918977). Note: nearly all actives have a fitted effect of over 45% in size. The method in brief:
as §4

A short description of test [16]: Quantitative High-Throughput drug screen in 47 multiple myeloma cell lines against the NCATS MIPE library collection: NCIH929_DSMZ cell viability assay (AID 1918978). Note: nearly all actives have a fitted effect of over 35% in size. Summed up:
as §4

The nature of test [17]: Quantitative High-Throughput drug screen in 47 multiple myeloma cell lines against the NCATS MIPE library collection: OCIMY1_PLB cell viability assay (AID 1918979). Note: nearly all actives have a fitted effect of over 35% in size. Summed up: as §4
Test [18] can be described thus: Quantitative High-Throughput drug screen in 47 multiple myeloma cell lines against the NCATS MIPE library collection: MM1S_ATCC cell viability assay (AID 1918980). Note: nearly all actives have a fitted effect of over 45% in size. The method in brief: as §4
Test [19] in a line: Quantitative High-Throughput drug screen in 47 multiple myeloma cell lines against the NCATS MIPE library collection: MM1R_ATCC cell viability assay (AID 1918981). Note: nearly all actives have a fitted effect of over 35% in size. Summed up:
as §4

Test [20] can be described thus: Quantitative High-Throughput drug screen in 47 multiple myeloma cell lines against the NCATS MIPE library collection: KHM11_PLB cell viability assay (AID 1918962). Note: nearly all actives have a fitted effect of over 35% in size. Summed up: as §2
Potency is the fitted concentration of half-maximal effect.

On to `COc1cc(OC)c(C=CS(=O)(=O)Cc2ccc(OC)c(NCC(=O)O)c2)c(OC)c1`, for which the Potency in test [1] was 1.18 µM (active); in test [2], 0.209 µM (active); in test [3] it was 0.0372 µM (active); in test [4], 0.296 µM (active); in test [5], 1.05 µM (active); in [6] it was 0.418 µM (active). Also, the Potency in [7] was 0.332 µM (active); in test [8], 0.0743 µM (active); in [9], 0.418 µM (active); in [10] it was 0.105 µM (active); in test [11] it was 1.18 µM (active); in [12] it was 0.0833 µM (active). Moreover, the Potency in [13] is 1.32 µM (active); in [14], 0.743 µM (active); in test [15], 2.09 µM (active); in [16], 2.64 µM (active); in test [17], 0.418 µM (active); in [18], 4.18 µM (active). Moreover, the Potency in test [19] was 2.35 µM (active).

Turning to `CCc1c(O)cc(O)c(C(=O)c2ccc(OCCN3CCOCC3)c(OC)c2)c1CC(=O)N(CCOC)CCOC`, the Potency entry in test [1] is “inactive”. For the same compound, the Potency was 0.469 µM (active) in test [20]; 0.833 µM (active) in test [2]; 0.59 µM (active) in test [4]; 0.935 µM (active) in test [5]; 14.8 µM (active) in test [6]; 0.526 µM (active) in test [7]. The Potency was 0.526 µM (active) in test [11]; 0.833 µM (active) in test [13]; 1.48 µM (active) in test [14]; 0.662 µM (active) in test [15]; 1.05 µM (active) in test [16]; 16.6 µM (active) in test [17]. Further, the values for the Potency in test [18] and in test [19] were 1.48 µM (active) and 1.18 µM (active), respectively.

With `COc1cc(C(=O)NC2CCN(C)CC2)ccc1Nc1ncc2c(n1)N(C1CCCC1)CCC(=O)N2C(C)C`, the Potency in test [1] is 13.2 µM (active); in [2] it was 20.9 µM (active); in test [3], 5.9 µM (active); in [4] it was 3.72 µM (active); in test [5], 8.33 µM (active); in test [6], 23.5 µM (active). In addition, the Potency in test [7] is 20.9 µM (active); in test [8], 5.9 µM (active); in test [10], 13.2 µM (active); in test [11], 16.6 µM (active); in [12] it was 3.72 µM (active); in [16], 10.5 µM (active).

In the case of `COc1cc(C=CC(=O)CC(=O)C=Cc2ccc(O)c(OC)c2)ccc1O`, the Potency in [1] was 4.81 µM (active); in test [2], 4.81 µM (active); in test [3], 3.4 µM (active); in test [4], 1.52 µM (active); in [5], 13.6 µM (active); in test [6], 6.79 µM (active). In addition, the Potency in test [7] is 0.96 µM (active); in test [8] it was 3.03 µM (active); in test [9], 19.1 µM (active); in test [10], 7.62 µM (active); in [11], 6.05 µM (active); in [13], 48.1 µM (active). The Potency in test [14] is 38.2 µM (active); in [15], 9.59 µM (active); in test [16] it was 3.4 µM (active); in test [17] it was 21.5 µM (active); in test [18] it was 27 µM (active); in [19] it was 7.62 µM (active).

For `COc1ccc2c(c1OC)C(=O)OC2[C@H]1c2c(cc3c(c2OC)OCO3)CCN1C` (stereo not given in full), the Potency is 2.09 µM (active) in test [1]; 0.0833 µM (active) in test [2]; 0.001 µM (active) in [3]; 0.0526 µM (active) in test [4]; 5.26 µM (active) in test [5]; 0.235 µM (active) in test [6]. The Potency in test [7] was 0.235 µM (active); in test [8], 0.132 µM (active); in test [9], 0.0418 µM (active); in test [10], 0.105 µM (active); in test [13] it was 3.32 µM (active); in test [14] it was 2.64 µM (active). In addition, the Potency is 6.62 µM (active) in test [15], 1.87 µM (active) in test [16] and 0.418 µM (active) in test [19].

`O=C1NC(O)CCN1[C@@H]1O[C@H](CO)[C@H](O)[C@H]1O` (stereo not given in full): the Potency result in [1], in test [20], in test [2], in [6], in [7] and in test [8] was “inactive” each time. Besides, the Potency result in test [10], in [13], in test [15], in [16], in test [17] and in test [19] was “inactive” in each case.

On to `C[C@H]1C[C@H]2[C@@H]3CCC4=CC(=O)C=C[C@]4(C)[C@@H]3C(=O)C[C@]2(C)[C@@]1(O)C(=O)CO`, for which the Potency result in [1], in test [20], in test [2], in [5], in [7] and in test [8] was “inactive” each time. Besides, the Potency result in [9], in [10], in test [15], in test [16], in test [18] and in [19] was “inactive” throughout.

In the case of `OCCNC1CCCc2c1[nH]c1ccc(-c3ccccc3)cc21` (stereo not given), the Potency is 10.5 µM (active) in [1]; 9.35 µM (active) in test [20]; 18.7 µM (active) in [2]; 7.43 µM (active) in test [4]; 23.5 µM (active) in test [5]; 20.9 µM (active) in [6]. Further, the Potency is 9.35 µM (active) in test [7]; 23.5 µM (active) in [8]; 8.33 µM (active) in [10]; 5.26 µM (active) in test [11]; 20.9 µM (active) in test [13]; 20.9 µM (active) in test [14]. Also, the results for the Potency in test [16], in test [17] and in [19] were 13.2 µM (active), 26.4 µM (active) and 20.9 µM (active), respectively.

Turning to `CN1CCCN(C(=O)c2cccc(-c3ccc(C=C4C(=O)Nc5ccc(Cl)cc54)o3)c2)CC1`, the Potency was 3.72 µM (active) in [1]; 26.4 µM (active) in test [2]; 6.62 µM (active) in test [3]; 7.43 µM (active) in test [4]; 18.7 µM (active) in test [5]; 8.33 µM (active) in [7]. Besides, the Potency is 3.32 µM (active) in test [8]; 23.5 µM (active) in test [9]; 7.43 µM (active) in test [10]; 4.69 µM (active) in test [11]; 7.43 µM (active) in [12]; 18.7 µM (active) in test [13]. Besides, the Potency in test [14] is 8.33 µM (active); in [15] it was 4.18 µM (active); in test [16], 20.9 µM (active); in test [18] it was 14.8 µM (active); in test [19], 5.9 µM (active).

For the compound `N#Cc1c(C2CCNCC2)cc(-c2c(O)cccc2OCC2CC2)nc1N`, the Potency in test [1] is 2.64 µM (active); in test [20], 11.8 µM (active); in test [2] it was 18.7 µM (active); in test [4], 16.6 µM (active); in test [5] it was 18.7 µM (active); in test [7], 18.7 µM (active). Further, the Potency in test [8] is 0.418 µM (active); in test [9], 14.8 µM (active); in [10] it was 20.9 µM (active); in [11] it was 23.5 µM (active); in test [13], 18.7 µM (active); in test [14], 18.7 µM (active). Also, the Potency in test [15] is 14.8 µM (active); in test [16], 20.9 µM (active); in test [19], 20.9 µM (active).
